The experiment addresses T1, Aspartate--tRNA(Asp/Asn) ligase (Mycobacterium tuberculosis (strain ATCC 25618 / H37Rv)) (UniProt P9WFW3).
T1 sequence (whole entry): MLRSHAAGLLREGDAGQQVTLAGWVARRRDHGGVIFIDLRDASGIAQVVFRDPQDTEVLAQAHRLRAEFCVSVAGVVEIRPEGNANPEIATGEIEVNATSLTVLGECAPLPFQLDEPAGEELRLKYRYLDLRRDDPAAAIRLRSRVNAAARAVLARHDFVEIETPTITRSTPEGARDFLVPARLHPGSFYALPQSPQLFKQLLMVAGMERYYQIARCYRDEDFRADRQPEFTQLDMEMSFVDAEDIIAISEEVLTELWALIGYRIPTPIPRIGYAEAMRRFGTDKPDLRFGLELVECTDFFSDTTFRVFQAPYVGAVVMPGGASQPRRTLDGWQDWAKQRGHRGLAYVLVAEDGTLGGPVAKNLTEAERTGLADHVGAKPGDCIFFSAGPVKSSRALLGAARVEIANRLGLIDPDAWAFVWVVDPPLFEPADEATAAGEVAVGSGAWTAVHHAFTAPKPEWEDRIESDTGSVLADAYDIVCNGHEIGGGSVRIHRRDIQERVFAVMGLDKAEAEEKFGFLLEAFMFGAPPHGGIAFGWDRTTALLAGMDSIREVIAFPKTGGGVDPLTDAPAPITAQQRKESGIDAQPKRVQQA
The experiment is described as follows: Assay for Asp RNA synthetase-1 from Mycobacterium tuberculosis. Further details: scale not given: in the data most compounds retested in dose-response had high values. It is filed as functional. The note with it: 30 µM.
For `O=C(C1CCCC1)N1CCN(Cc2nc(-c3ccco3)no2)CC1`, the Percent Effect is -3%.
Regarding `CC(C)C(=O)N1CCCC(c2cc(C(F)F)n3ncnc3n2)C1` (stereo unspecified), the Percent Effect was found to be 1.92%.
Take `CCn1cnnc1CNC(=O)N1CCN(c2cccs2)CC1`: the Percent Effect was -5.34%.
Take `COc1ccc(CN2CCn3cc(Cn4cccn4)nc3C2)cc1`: the Percent Effect was 6.63%.
Take `O=C(NCCc1ccccn1)NC1CCN(c2ncccn2)CC1`: the Percent Effect was determined as 1.19%.
To `CCn1nc(CC(C)C)cc1C(=O)NCCn1cccc1` belongs 3.71%.
The same measure for `COc1cc(C(=O)N2CCCS2(=O)=O)ccc1C`: -7.63%.
For `CC(C)c1nc(CN(C)C2CCN(CCNS(C)(=O)=O)C2)no1` (stereo unspecified), the Percent Effect was found to be 0.0463%.
As for `Cn1cc(CN2CCC3(C2)CN(Cc2ccsc2)C3)cn1`, the Percent Effect is 1.9%.
As to `O=C(NC1CC1)[C@H]1C[C@H]2OCC[C@H]2N(CC2CC2)C1`, the Percent Effect was found to be 3.52%.
On to `O=C(Cc1ccc2c(c1)CCO2)N1CCN(c2cnccn2)CC1`, for which the Percent Effect is -4.06%.
Turning to `Cc1ncc(CNC(=O)Nc2cc(C(F)(F)F)c[nH]c2=O)s1`, the Percent Effect worked out at 2.67%.
`N#Cc1ccc(CNCC2CCN(CCO)CC2)cc1`: the Percent Effect is 5.92%.
For `Cc1nc(CCNC(=O)NCc2ccc(N(C)C)nc2)cs1`, the Percent Effect was -1.75%.
Regarding `COc1ccc(NC(C)C(=O)NCCc2cccs2)cc1F` (stereo unspecified), the Percent Effect worked out at 7.04%.
For `Cc1cc(C)nc(Nc2cccc(C3CCCN(C)C3)n2)n1` (stereo unspecified), the Percent Effect was -3.29%.
Consider `Cc1cnc(CN(Cc2ccccc2)CC(O)c2cccs2)cn1` (stereo unspecified), for which the Percent Effect is -1.43%.
As to `COCCN(C)Cc1ccc(OC)c(OC(F)F)c1`, the Percent Effect was 2.53%.
To `C=C1c2ccccc2C(=O)N1CCC(=O)N1CCNC(=O)C1` belongs -2.35%; to `CCc1cccc(N2CCC(NC(=O)c3cc[nH]n3)CC2)c1`, 7.15%; to `CNS(=O)(=O)c1ccc(CNC(=O)NCC2CCCO2)cc1` (stereo unspecified), 0.75%.

The record behind these values is ChEMBL document CHEMBL3988442, “University of Dundee, Small-Polar-MMV Screening Library” (2021).
